Data: PubChem BioAssay (NCI)
“And” between values parts separate entries of the source, which are not always exact repeats. Equal values may be shown once. About 83,000 compounds went through this panel and 20% of them were active in at least one assay; those are over-represented in the sample as a whole.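 Assay: single dose, 48 h. Readout: percent growth (0 = no net growth; negative = cell death). Active: <10.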 The source made the active and inactive calls.

What follows are compounds tested on PC-3 prostate (assay: NCI-60 one-dose screen, 48 h (100 = growth as untreated, 0 = no growth, -100 = all killed)). Details: 10 µM unless noted.
Protocol: Growth inhibition of the PC-3 human tumor cell line is measured as a screen for anti-cancer activity. Cells are grown in 96 well plates and exposed to the test compound for 48 hours. Compounds are tested at a single concentration, which is 10^-5 M for most compounds. The reported endpoint is percent growth (GI% or GIPRCNT), where numbers from 0 - 100% represent growth inhibition, and numbers from -100% - 0 represent cell death. For example, a value of 40 represents 60% growth inhibition. A value of 0 means no net growth occurred over the course of the experiment. A value of -40 indicates 40% of cells at the beginning of the experiment died by the end of the experiment. A value of -100 means all cells are dead at the end of the experiment.
NCI-60 Human Tumor Cell Lines Screen was performed using the standard one-dose NCI protocol, which is described in more detail at https://dtp.cancer.gov/discovery_development/nci-60/default.htm.
Compounds with GIPRCNT values below 10 were considered active. Activity score was based on GIPRCNT using the following formula: […]
Score is 0 for GIPRCNT values of 100 or above, 50 for GIPRCNT values of 0, and 100 for GIPRCNT values of -100.
With O=C(CN1CCN(c2cc(=O)[nH]c3ccc(F)cc23)CC1)N(c1ccccc1)c1ccccc1 the growth was 96.5% (inactive). For O=C1Nc2ccc(F)cc2/C1=C\C(=O)c1ccc(NS(=O)(=O)c2ccccc2)cc1, the growth was 92% (inactive). With COc1cc(NC(=O)Nc2cccc(-c3cc(=O)c4c(OC)c(OC)c(OC)cc4o3)c2)cc(OC)c1OC the growth was 44.8% (inactive). CN1CCN(c2ccc(Nc3nc(NCCNC(=O)c4ccccc4)c4sccc4n3)cc2)CC1 was tested, and the growth was 61.8% (inactive). For C#CCN(C)CCCOc1ccc(NCc2ccc(C(=O)NO)cc2)cc1Cl, the growth was 29.4% (inactive). With Cn1c(SCC(=O)c2ccco2)nc2ccccc2c1=O the growth was 93.6% (inactive). With NCCNC(=O)c1cccc(COc2ccccc2NC(=O)c2cc(Br)c(Br)[nH]2)c1 the growth was 82.1% (inactive). For Cc1ccc(-c2cc3nc(C(Cl)Cl)nc(-c4ccc(S(=O)(=O)N(C)C)cc4)n3n2)cc1, the growth was 91.7% (inactive). For CC1=C(C)C(=O)C(Nc2ccc(C)cc2)=C(Br)C1=O, the growth was 87.8% (inactive). In the case of O=C(COc1ccc(/C=C2\C(=O)Nc3ccc(Cl)cc32)cc1)Nc1ccc(Cl)cc1, the growth is reported as 41.7% (inactive). In the case of O=[N+]([O-])c1ccc(NC(=S)NNC(=S)Nc2ccc(Br)cc2)cc1, the growth is reported as 75.3% (inactive). For C/C(=C(\c1ccc(O)cc1)c1ccc(OCCN2CCCCCC2)cc1)c1ccc(Cl)cc1, the growth was -69.9% (active). For CCC1=Cc2c(OC)cccc2OC12C=Cc1c(OC)cccc1O2 (stereo not given), the growth was 36.1% (inactive). With CCCCCCOC(=O)c1cc(-c2ccc(F)cc2)nc2ccccc12 the growth was 94.2% (inactive). With CN1CCN(CCNc2nc(-c3cccc(NS(=O)(=O)c4cccc5c(N(C)C)cccc45)c3)cs2)CC1 the growth was 65.5% (inactive). With COc1ccc(C2CC(c3cccc(OCCCCOc4cccc(C5=NN(C(C)=O)C(c6ccc(OC)cc6)C5)c4)c3)=NN2C(C)=O)cc1 (stereo not given) the growth was 48.4% (inactive). For O=C(CSc1nc2ccccc2c(=O)n1-c1ccc(Cl)c(Cl)c1)Nc1ccc(S(=O)(=O)Nc2ccc(Cl)nn2)cc1, the growth was 92.3% (inactive). For Oc1[nH]c2ccc(Cl)cc2c1N=Nc1nc(N=Nc2c(O)[nH]c3ccc(Cl)cc23)nc(N2CCCCC2)n1, the growth was 19.5% (inactive). In the case of O=C1c2ccccc2C23C(=C(c4cncnc4)c4ccccc42)CCCN13 (stereo not given), the growth is reported as 88.8% (inactive). In the case of C#C[C@]1(O)CC[C@H]2[C@@H]3CC=C4c5sc(Nc6cc(C)cc(C)c6)nc5CC[C@]4(C)[C@H]3CC[C@@]21C, the growth is reported as -8.26% (active). In the case of CC(C)NC(=O)c1cc(-c2ccc(NC(=O)Nc3ccc(F)c(C(F)(F)F)c3)cc2)nc2cccnc12, the growth is reported as 84.2% (inactive). With COC(=O)CNC(=O)c1cccc(-c2cc(=O)c3c(OC)c(OC)c(OC)cc3o2)c1 the growth was 95.6% (inactive). With Cc1cccc(N2CCN(C3=C(Cl)C(=O)c4ncccc4C3=O)CC2)c1 the growth was 72.9% (inactive). In the case of Cc1ccc2c(n1)C(=O)C(Cl)=C(Nc1ccc(C(=O)OC(C)(C)C)cc1)C2=O, the growth is reported as 72.1% [9.25 µM] (inactive). With CC1(C)CC[C@]23CC[C@]4(C)[C@H](CC[C@@H]5[C@@]6(C)CC[C@H](N)C(C)(C)[C@@H]6CC[C@]54C)[C@H]2[C@H]1OC3 the growth was 69.6% (inactive). For CN1CCN(c2ccc(Nc3nc(NCCCNS(=O)(=O)c4ccc(C(F)(F)F)cc4)c4sccc4n3)cc2)CC1, the growth was 20.7% (inactive). With C/C=C/CC(C)C(O)[C@H](NC(=O)[C@@H]1CCCN1C(=O)[C@](C)(CC)NC(=O)CCCCCCCCC)C(=O)N[C@@](C)(CC)C(=O)N[C@@H](CCC(N)=O)C(=O)N[C@H](CCC(N)=O)C(=O)NC(C)(C)C(=O)NC(C)(C)C(=O)N[C@@H](CCC(N)=O)C(=O)N[C@H](CC(C)C)C(=O)N[C@H](CO)CC(C)C (stereo not given in full) the growth was 69.8% (inactive) and -63.6% (active). With O=c1c2ccccc2cc2n1CCN=C2c1ccccc1 the growth was 96.5% (inactive). In the case of C#CCOc1cccc(/C(N)=N/C(N)=N/c2nc3ccccc3s2)c1, the growth is reported as 69.8% (inactive). With CCOC(=O)C(=O)Nc1ccc2c(ccn2C(=O)c2cccc(F)c2)c1 the growth was 99.6% (inactive). For COc1ccc(C(=NNS(=O)(=O)c2ccc(C)cc2)c2ccccc2)cc1OC, the growth was 93% (inactive). For CN(C)CCCOc1ccc(C(=C(c2ccccc2)C2CCCC2)c2ccc(OCCCN(C)C)cc2)cc1, the growth was -65.5% (active). In the case of O=C(/C=C/c1ccc(Cl)c(Cl)c1)Nc1ncc(Cc2ccc(Cl)c(Cl)c2)s1, the growth is reported as 45.3% (inactive). O=C(/C=C/c1cccc(Br)c1)c1cccc(OCCCCOc2cccc(C(=O)/C=C/c3cccc(Br)c3)c2)c1 was tested, and the growth was 104% (inactive). For COc1ccc([C@@H]2C(=O)N(c3cc(OC)c(OC)c(OC)c3)[C@H]2c2ccc(OC)c(O)c2)cc1, the growth was 29.8% (inactive). CCn1c2ccc(/C=N/N(C)S(=O)(=O)CCN(C)C)cc2c2cc(/C=N/N(C)S(=O)(=O)CCN(C)C)ccc21 was tested, and the growth was 85.8% (inactive). CCOC(=O)Nc1ccc2c(ccn2C(=O)c2cccc(F)c2)c1 was tested, and the growth was 42% (inactive). C=CCSC1=NC2C(N(CC)C(=O)N2CC)N1/N=C/C=C/c1ccccc1OC (stereo not given) was tested, and the growth was 62.4% (inactive). With CC1(C)CC[C@]2(C(=O)NCCCCCCN(CCCN)CCCN)CC[C@]3(C)C(=CC[C@@H]4[C@@]5(C)CC[C@H](O)C(C)(C)[C@@H]5CC[C@]43C)[C@@H]2C1 the growth was 103% (inactive). With CC(C)(C)c1cc(NC(=O)Nc2ccc(-c3cn4c5c(sc4n3)CCc3cn(CCCN4CCCCC4)cc3-5)cc2)no1 the growth was -74.8% (active).
